Shown are actives, neighbours in structure and some others; about 2.7% of the full set was active somewhere.
SKN-1 inh = suppressors of acrylamide-induced Pgst-4::GFP reporter in worms, primary screen, SKN-1 inhibitor project, whole organism, uHTS, GFP/RFP fluorescence ratio, strain VP596; inhibition, % at 21.8 µM; 0.49% of 360,000 active; AID 624304, 2012; C. elegans VP596 Pgst-4::GFP/RFP ratio, 24 h;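 active = interference check ratio from 0.5 to 1.5 plus GFP to RFP signal ratio inhibition reaching or exceeding a fixed threshold, cut at about 30% in these data, passing the limit was not always enough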
CFTR F508del cor = F508del CFTR correction, initial screen, CFBE line, single point | CFBE cells, YFP halide quenching; stimulated with forskolin plus potentiator P3; % fluorescence drop versus neutral controls | activity (quench increase), % at 7.58 µM | 0.36% of 350,000 active | AID 720511, 2013;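 active = mean added fluorescence quench of at least 8% versus neutral control, with both replicates also reaching 8%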;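 note: cells transiently co-express mutant CFTR-F508del with the halide-sensitive YFP; corrector assay measuring rescue of mutant channel to the surface after 24 h compound exposure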
ATG4B inh = ATG4B protease inhibitors, primary screen, biochemical, fluorescence, uHTS; ATG4B cleavage of LC3-PLA2, NBD-HPC fluorescence, 1 h; inhibition, % at 8.33 µM; 0.51% of 340,000 active; in the data active = inhibition above about 40%
MPTP inh = mitochondrial permeability transition pore inhibitors, primary screen, biochemical, isolated mouse mitochondria, absorbance; inhibition, % at 10 µM; AID 602449, 2012; Ca2+ swelling absorbance, 30 min; 1.4% of 360,000 active;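 active = inhibition of 50% or more, scaled per plate between neutral and stimulator controls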;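 note: 0% = DMSO wells given calcium and 100% = 1 mM EGTA wells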
NRP1-CendR mod = modulators of CendR peptide binding to NRP-1, primary screen, biochemical, fluorescence polarization, uHTS; FAM-RPARPAR peptide binding to NRP-1; inhibition, % at 25 µM; 0.85% of 360,000 active; Neuropilin-1 (Homo sapiens), O14786;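 active = inhibition or corrected inhibition above about 18%, plus a signal ratio from 0.5 to 1.5, limit read from the data, passing the limit was not always enough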
Target sequence (O14786 whole entry, looked up): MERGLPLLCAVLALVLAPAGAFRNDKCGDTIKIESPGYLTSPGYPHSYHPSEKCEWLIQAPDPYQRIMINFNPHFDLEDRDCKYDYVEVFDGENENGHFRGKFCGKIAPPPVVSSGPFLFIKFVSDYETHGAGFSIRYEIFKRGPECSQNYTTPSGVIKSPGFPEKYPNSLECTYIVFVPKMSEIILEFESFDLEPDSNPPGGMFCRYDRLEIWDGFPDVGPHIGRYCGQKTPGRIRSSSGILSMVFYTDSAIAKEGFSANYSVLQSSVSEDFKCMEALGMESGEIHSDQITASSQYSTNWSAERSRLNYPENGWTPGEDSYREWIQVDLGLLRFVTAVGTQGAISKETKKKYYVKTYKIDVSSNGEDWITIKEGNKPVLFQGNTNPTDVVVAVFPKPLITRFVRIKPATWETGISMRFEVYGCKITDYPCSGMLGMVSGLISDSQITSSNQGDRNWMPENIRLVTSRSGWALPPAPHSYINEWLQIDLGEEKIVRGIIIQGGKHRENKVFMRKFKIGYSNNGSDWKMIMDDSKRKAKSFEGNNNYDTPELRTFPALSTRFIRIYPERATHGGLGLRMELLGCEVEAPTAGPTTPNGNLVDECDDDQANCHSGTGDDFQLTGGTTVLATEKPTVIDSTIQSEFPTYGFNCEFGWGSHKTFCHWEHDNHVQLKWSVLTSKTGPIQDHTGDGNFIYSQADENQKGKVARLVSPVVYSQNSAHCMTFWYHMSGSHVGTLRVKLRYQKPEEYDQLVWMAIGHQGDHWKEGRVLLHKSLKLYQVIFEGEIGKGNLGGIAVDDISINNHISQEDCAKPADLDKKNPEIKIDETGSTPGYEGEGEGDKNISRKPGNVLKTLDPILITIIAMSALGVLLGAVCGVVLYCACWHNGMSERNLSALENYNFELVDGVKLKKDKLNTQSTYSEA
Numbers without * were called inactive; i = inactive; / = not tested or not shown.

SMILES | SKN-1 inh | CFTR F508del cor | ATG4B inh | MPTP inh | NRP1-CendR mod
Clc1ccccc1Cn1nnc(-c2ccccc2)n1 | 11.0 | 3.1 | 2.5 | -0.6 | 8.3
Cn1nc(C(F)(F)F)c(-c2ccc(F)cc2)c1NC(=O)c1ccco1 | 1.1 | -0.7 | -9.0 | 3.5 | 1.7
CO[C@@H]1CN(C)C(=O)c2cc(NC(=O)c3ccccc3)ccc2OC[C@H](C)N(C)C[C@H]1C | / | -3.0 | / | / | /
CC1CCCN(C(=O)c2ccncc2)C1 (stereo not drawn) | 35.2* | / | -11.5 | -0.9 | -1.5
C=CCn1c(SCc2ccc(Cl)cc2)nc2c1c(=O)[nH]c(=O)n2C | 4.7 | / | -9.8 | 0.7 | 25.6*
COc1ccc(S(=O)(=O)NC2CC2)cc1Br | -3.3 | 2.0 | 6.9 | 0.3 | 27.1*
Cc1ccc(S(=O)(=O)N2CCCCC2)cc1NC(=O)CSc1ncnc2ccccc12 | 11.6 | / | -1.4 | 4.7 | 3.6
Cc1ccc(C(=O)CNc2ccc(C)c(Cl)c2)cc1 | -6.0 | / | 5.6 | 0.4 | 30.4*
COc1cccc(C#Cc2ccc3c(c2)O[C@@H](CN(C)C(=O)c2ccccn2)[C@H](C)CN([C@@H](C)CO)S3(=O)=O)c1 | / | 9.8* | / | / | /
C[n+]1c2cc(N)ccc2cc2ccc(N)cc21 | -43.3 | 61.5* | i | 1.7 | 142.8
O=C(Cc1ccc(F)cc1)N1CCN=C1SCc1ccc([N+](=O)[O-])cc1 | -2.1 | / | -8.6 | 2.9 | 21.8*
c1ccc(Nc2nc(-c3cccs3)cs2)nc1 | 71.7* | / | -9.2 | -3.3 | -0.2
Clc1ccccc1/C=C/c1nc(-c2cccnc2)no1 | 38.8* | 1.1 | 0.2 | 0.6 | -25.1
COc1cccc(NC(=O)Nc2ccc3nc(C)c(C)nc3c2)c1 | 7.5 | -2.9 | -0.1 | 0.4 | -16.1
CCCOC(=O)Nc1cc(OC)c(Cl)cc1OC | 17.3 | / | -14.7 | -8.4 | 16.7*
CCCN1CCCCC(NC(=O)c2ccc(Cl)cc2Cl)C1=O (stereo not drawn) | / | 1.9 | / | / | /
C/C(=N/OCc1ccc(Br)cc1)c1ccccn1 | 53.7* | 3.9 | 11.8 | -1.3 | 5.1
O=C(Nc1ccc(Cl)cc1)Nc1ccc(S(=O)(=O)Nc2ncccn2)cc1 | 5.3 | 0.3 | 6.1 | -0.8 | -6.0
O=C(NNC(=S)Nc1ccc(Br)cc1)c1cccnc1 | 2.4 | 1.8 | 0.8 | -0.1 | 8.2
CCCN(C)C[C@@H]1OCCCC[C@@H](C)Oc2ccc(NC(=O)Cc3ccccc3)cc2C(=O)N([C@H](C)CO)C[C@@H]1C | / | -2.1 | / | / | /
COCCNC(=O)c1cc(-c2ccccc2)nn1CC1CC(c2cccc([N+](=O)[O-])c2)=NO1 (stereo not drawn) | 5.9 | -1.3 | -1.8 | 2.0 | 31.2*
CC(NC(=O)Nc1ccc(Cl)cc1)c1ccccc1 (stereo not drawn) | -13.8 | 1.4 | -1.0 | 30.1 | -5.3
CC[n+]1ccccc1/C=C1\Sc2ccc(C)cc2N1C | 6.1 | 0.7 | 12.0 | 1.3 | -16.3
CN1C(=O)c2cc(NC(=O)C3CCCCC3)ccc2OC[C@@H]2O[C@@H](CC(=O)NC3CCCC3)CC[C@H]21 | / | -1.8 | / | / | /
CCN(CC)S(=O)(=O)c1ccc(/C=C/C(=O)O)cc1 | -4.0 | -2.5 | 5.4 | -0.2 | 32.6*
SMILES | SKN-1 inh | CFTR F508del cor | ATG4B inh | MPTP inh | NRP1-CendR mod
C[C@@H]1CCCCO[C@H](CN(C)C(=O)Nc2cccc3ccccc23)[C@@H](C)CN([C@H](C)CO)C(=O)c2cc(NC(=O)CCCCCC(=O)Nc3ccccc3N)ccc2O1 | / | -3.7 | / | / | /
CCc1ccc(NC(=O)N(Cc2ccco2)C(C)c2cccs2)cc1 (stereo not drawn) | -14.6 | / | 10.5 | 1.6 | 31.6*
O=[N+]([O-])c1ccc(COc2ccc(CN3CCCC3)cc2)cc1 | 60.0* | 0.0 | 4.1 | -2.6 | -12.8
COc1ccc(-n2nc3c(N4CCC(C(=O)NCc5ccccc5C)CC4)nnc(C)c3c2C)cc1 | -8.0 | / | 54.1* | -2.2 | -35.9
O=C(C[C@H]1C=C[C@@H](NC(=O)C2CC2)[C@H](CO)O1)NCc1ccncc1 | / | 1.2 | / | / | /
COc1ccc([C@H](OC)[C@@]2(Cc3ccc(O)cc3)N=C(N)N(C)C2=O)cc1 | 13.0 | -2.7 | 2.4 | -0.2 | 21.2*
Cc1noc(C)c1NC(=O)N(C)C[C@H]1Oc2ccc(NS(=O)(=O)c3c(C)noc3C)cc2C(=O)N([C@@H](C)CO)C[C@@H]1C | / | 0.7 | / | / | /
Cc1ccsc1C(=O)N1CCCC(CO)(Cc2ccccc2F)C1 (stereo not drawn) | -13.8 | 0.6 | 4.3 | -0.6 | 20.9*
CCCCCCOC(=O)C[N+](C)(C)CCOC1CC2CCC1(C)C2(C)C (stereo not drawn) | 8.8 | / | 10.4 | -2.0 | -4.3
O=C(CSc1nnc(COc2ccc(Cl)cc2)o1)NC1CC2CCC1C2 (stereo not drawn) | 38.5* | 0.5 | 1.3 | 1.2 | 6.3
COC(=O)C1N[C@@H]([C@@H](NC(=O)COc2ccccc2)C(=O)NC2CC2)SC1(C)C (stereo partly drawn) | 10.5 | 1.7 | -3.4 | 2.4 | 31.1*
CC1CCN(CC(=O)Nc2cccc(C(=O)Nc3cccc(C(F)(F)F)c3)c2)CC1 | 44.2* | 1.7 | -6.8 | 37.7 | -0.7
C[C@]12CC[C@H](O)CC1=CCC1C2CC[C@@]2(C)C1CCC21OCCO1 (stereo partly drawn) | 24.4 | 6.2 | -6.2 | 1.2 | 7.3
C[C@H](CO)N1C[C@H](C)[C@H](CN(C)C(=O)c2ccncc2)OCCCC[C@H](C)Oc2ccc(NC(=O)c3ccncc3)cc2C1=O | / | -0.3 | / | / | /
CC(C)c1nc2oc3c(NCCO)ncnc3c2c2c1COC(C)(C)C2 | 14.4 | 12.7* | -6.6 | -0.7 | 16.8
Clc1ccc(SCc2cc(Cl)nc(-c3ccccc3)n2)cc1 | 25.4 | / | 3.2 | 3.0 | -9.1
CO[C@H]1CN(C)C(=O)c2cc(NC(=O)NC3CCCCC3)ccc2OC[C@H](C)N(C(C)=O)C[C@H]1C | / | -0.6 | / | / | /
COCCC(=O)N1CCC(Oc2ccc(C(=O)NCCn3cccn3)cc2)CC1 | 4.4 | 2.5 | -1.9 | -0.3 | 36.3*
O=C(NCCCCc1ccccc1)NC[C@@H]1CC[C@@H](Cc2ccc(-c3ccccc3)cc2)O1 | 7.4 | -2.7 | 35.1 | -1.6 | -1.8
c1ccc(OCCCN2CCCC2)cc1 | 8.8 | / | -3.3 | -0.7 | 23.0*
CCOC(=O)C(C)Sc1nc(=O)n2ccccc2n1 (stereo not drawn) | 6.7 | -4.8 | -2.9 | -0.9 | 18.7*
COc1cccc(C(=O)Nc2cc(C(F)(F)F)ccc2Cl)c1 | 3.6 | / | 0.1 | 1.8 | 9.7
CCCCn1c(-c2cccs2)nc2oc3ccccc3c(=O)c2c1=O | 0.8 | 1.4 | 2.5 | 3.5 | 20.0*
COc1ccc2c3c([nH]c2c1)[C@H](CO)N(Cc1ccccc1)CC31CCN(C)CC1 | / | -2.1 | / | / | /
COc1cccc(OCCn2cc(C(=O)c3ccco3)c3ccccc32)c1 | 7.6 | / | -3.9 | 1.6 | -11.8

Source: PubChem
